Assay [1] in a line: reduced viability of SK-BR-3 breast cancer cells – cell-based, 24 h, human, pilot screen (AID 572;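 active means viability at or below 10% of carrier control in both of two separate runs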;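 further: compound exposure lasted between 18 and 24 h rather than exactly 24 h; 100% = carrier-treated control wells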). The note with it: SK-BR-3 viability, CellTiter-Glo luminescence, at 10 µM, stronger effect = lower value. A general note: In ATP-based viability assays light output follows the ATP content of the culture.
Assay [2] in a line: H69AR cell proliferation blockers – human, duplicate replicates, primary screen (AID 580;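 active means viability at or under a set limit in both replicates, limit being median viability minus 3 SD, cut at about 48% in these data, passing the limit was not always enough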;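 further: 100% = mean luminescence of untreated wells and 0% = no signal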). The note with it: H69AR lung tumor cells viability, ATP luminescence, 72 h; at 10 µM; stronger effect = lower value.
Assay [3] can be described thus: MRP1 drug-resistance reversers in H69AR cells – cell-based, doxorubicin co-treatment, pilot screen (AID 601). The following applies: CellTiter-Glo, 72 h, at 10 µM; for differential viability (reversal): stronger effect = higher value.
A short description of assay [4]: yeast transport mutant growth inhibition pilot in 384-well plates, post-Golgi transport modulator project (AID 636; in the data active means inhibition above about 31%). The note with it: absorbance 615 nm, about 18 h, stronger effect = higher value.
Assay [5] is described as follows: growth suppression of yeast trafficking mutant, preliminary HTS, modulators of trafficking downstream of Golgi apparatus project, 1536-format plate, OD 615 nm (AID 637; in the data active means inhibition above about 30%). The following applies: yeast transport mutant growth, absorbance 615 nm, 18 h; stronger effect = higher value.
A short description of assay [6]: HUVEC growth inhibition – cell-based, human, primary screen (AID 575;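 active means viability at or below 30% in both replicate assays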;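 further: 100% = median of untreated cell wells with 0.1% DMSO on each plate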). The note with it: HUVEC proliferation, CellTiter-Glo luminescence, 72 h; at 10 µM; stronger effect = lower value.
Where [7] appears, read: H69AR cells + 2 uM doxorubicin, measured here: viability with 2 uM doxorubicin, stronger effect = lower value.
[8] abbreviates: H69AR cells, compound alone cytotoxicity.

Among the data in PubChem BioAssay are viability, differential viability (reversal) and inhibition values, retold here.

Calls of active or inactive are those of the source.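 How the source made its calls, unless noted: active means viability loss from added drug above about 55%, and viability with drug at most 40%, in both replicates (limit read from the data, passing the limit was not always enough); inconclusive means both conditions met in only one replicate; inactive means neither replicate meets both conditions.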

The viability is a read-out of living cells in per cent, often relative to untreated cells. The term inhibition denotes the drop in the measured response relative to a control, in per cent. Consider `Cc1cccn2c(=O)c3cc(C(=O)NC4CCCC4)c(=N)n(C4CCCC4)c3nc12`, for which the viability in assay [1] is 107% (inactive); in assay [2] it was 27.6% (active); in assay [3] (setting [7]), 12.1%; in assay [3] (setting [8]), 27.6%. Besides, in assay [3] (H69AR cells + 2 uM doxorubicin), the differential viability (reversal) was 15.5% (inactive). Besides, the inhibition in assay [4] is -8.49% (inactive); in assay [5] it was 0.81% (inactive).
`COc1ccccc1-n1cnnc1SCC(=O)c1ccc[nH]1`: the viability was 106% (inactive) in assay [6], 108% (inactive) in assay [2], 98.1% in assay [3] (setting [7]) and 108% in assay [3] (setting [8]). The differential viability (reversal) in assay [3] (H69AR cells + 2 uM doxorubicin) was 9.87% (inactive). The inhibition was -2.21% (inactive) in assay [4] and 2.54% (inactive) in assay [5].
On to `Cc1nn(Cc2ccccc2)c(C)c1NC(=O)CCC(=O)O`, for which the viability in assay [6] is 110% (inactive); in assay [2] it was 89.4% (inactive); in assay [3] (setting [7]) it was 97.7%; in assay [3] (setting [8]), 89.4%. The differential viability (reversal) in assay [3] (H69AR cells + 2 uM doxorubicin) was -8.23% (inactive). Also, the results for the inhibition in assay [4] and in assay [5] were 3.42% (inactive) and -1.75% (inactive), respectively.
On to `Cc1ccc2[nH]c3c(c2c1)CN(C(=O)CN1CCN(c2cccc(C)c2C)CC1)CC3`, for which the viability in assay [1] was 79% (inactive); in assay [3] (setting [7]), 37.6%; in assay [3] (setting [8]), 31%. Further, the differential viability (reversal) in assay [3] (H69AR cells + 2 uM doxorubicin) is -6.55% (inactive). The inhibition is 0% (inactive) in assay [4] and 4.36% (inactive) in assay [5].
In the case of `COC(=O)Cc1c(C)c2ccc(OCC(=O)N3CCOCC3)cc2oc1=O`, the viability was 107% (inactive) in assay [6], 100% (inactive) in assay [2], 87.8% in assay [3] (setting [7]) and 100% in assay [3] (setting [8]). Also, the differential viability (reversal) in assay [3] (H69AR cells + 2 uM doxorubicin) is 12.4% (inactive). Also, the inhibition is -4.67% (inactive) in assay [4] and 17% (inactive) in assay [5].
Turning to `CCCSc1nnc(-c2ccccc2NC(=O)CC)c(=O)[nH]1`, the viability in assay [6] is 99.4% (inactive); in assay [2] it was 103% (inactive); in assay [3] (setting [7]), 88.1%; in assay [3] (setting [8]), 103%. The differential viability (reversal) in assay [3] (H69AR cells + 2 uM doxorubicin) is 14.4% (inactive). For the same compound, the inhibition in assay [4] is -5.87% (inactive); in assay [5], 3.97% (inactive).
As for `CSc1cccc(NC(=O)C2CCN(S(C)(=O)=O)CC2)c1`, the viability in assay [6] was 107% (inactive); in assay [2], 90.3% (inactive); in assay [3] (setting [7]), 89.6%; in assay [3] (setting [8]), 90.3%. Besides, in assay [3] (H69AR cells + 2 uM doxorubicin), the differential viability (reversal) was 0.77% (inactive). Further, the inhibition in assay [4] is -4.08% (inactive); in assay [5], 2.06% (inactive).
Turning to `CNCCCN1c2ccccc2CCc2ccccc21`, the viability in assay [6] was 82.1% (inactive); in assay [2], 90.4% (inactive); in assay [3] (setting [7]) it was 75.8%; in assay [3] (setting [8]), 90.4%. In addition, the differential viability (reversal) in assay [3] (H69AR cells + 2 uM doxorubicin) is 14.6% (inactive).
As for `COC(=O)Nc1nc2ccc(Sc3ccccc3)cc2[nH]1`, the viability is 90% (inactive) in assay [1], 25.1% in assay [3] (setting [7]) and 11.7% in assay [3] (setting [8]). In addition, the differential viability (reversal) in assay [3] (H69AR cells + 2 uM doxorubicin) was -13.4% (inactive). Moreover, the inhibition is 3.25% (inactive) in assay [4] and 25.2% (inactive) in assay [5].
With `CCOC(=O)c1cc(-c2ccc(Cl)s2)nc2c1c(C)nn2C`, the figures for the viability in assay [1], in assay [3] (setting [7]) and in assay [3] (setting [8]) were 66.5% (inactive), 62% and 35.8%, respectively. Moreover, the differential viability (reversal) in assay [3] (H69AR cells + 2 uM doxorubicin) was -26.2% (inactive). Further, the results for the inhibition in assay [4] and in assay [5] were -1.45% (inactive) and -0.82% (inactive), respectively.
For the compound `CSc1ccccc1NS(=O)(=O)c1ccccc1`, the viability in assay [6] is 101% (inactive); in assay [2] it was 102% (inactive); in assay [3] (setting [7]), 90.8%; in assay [3] (setting [8]), 102%. For the same compound, in assay [3] (H69AR cells + 2 uM doxorubicin), the differential viability (reversal) is 10.8% (inactive). In addition, the inhibition in assay [4] is -4.61% (inactive); in assay [5], 0% (inactive).
With `CCCCn1c(SCc2cccnc2)nc2c1c(=O)n(C)c(=O)n2C`, the viability was 121% (inactive) in assay [6], 92.8% (inactive) in assay [2], 79.2% in assay [3] (setting [7]) and 92.8% in assay [3] (setting [8]). Besides, in assay [3] (H69AR cells + 2 uM doxorubicin), the differential viability (reversal) is 13.7% (inactive). In addition, the inhibition in assay [4] was -7.76% (inactive); in assay [5], -2.86% (inactive).
As for `O=C(NC1CCCC1)c1cc(-c2cccs2)on1`, the viability in assay [6] was 90.4% (inactive); in assay [2] it was 88.6% (inactive); in assay [3] (setting [7]), 80.6%; in assay [3] (setting [8]) it was 88.6%. The differential viability (reversal) in assay [3] (H69AR cells + 2 uM doxorubicin) is 8.04% (inactive). Further, the inhibition in assay [4] was -4.21% (inactive); in assay [5] it was 3.17% (inactive).
In the case of `O=C(NC1(C(F)(F)F)NC(=O)N(Cc2ccco2)C1=O)c1cccnc1` (stereo not given), the viability in assay [6] is 109% (inactive); in assay [2], 97.2% (inactive); in assay [3] (setting [7]), 94.8%; in assay [3] (setting [8]), 97.2%. Also, the differential viability (reversal) in assay [3] (H69AR cells + 2 uM doxorubicin) was 2.34% (inactive). In addition, the values for the inhibition in assay [4] and in assay [5] were -7.89% (inactive) and 1.11% (inactive), respectively.
Take `COc1nc2ccc(C)cc2cc1-c1noc(-c2cccnc2)n1`: the viability was 103% (inactive) in assay [6], 104% (inactive) in assay [2], 91.9% in assay [3] (setting [7]) and 104% in assay [3] (setting [8]). In addition, the differential viability (reversal) in assay [3] (H69AR cells + 2 uM doxorubicin) is 11.8% (inactive). In addition, the inhibition in assay [4] is -2.37% (inactive); in assay [5], -2.54% (inactive).
Turning to `CS(=O)(=O)Nc1ccc(C(=O)NCc2ccc3c(c2)OCO3)cc1`, the viability in assay [6] was 92.2% (inactive); in assay [2], 96.2% (inactive); in assay [3] (setting [7]) it was 95.5%; in assay [3] (setting [8]), 96.2%. In addition, the differential viability (reversal) in assay [3] (H69AR cells + 2 uM doxorubicin) was 0.675% (inactive). Further, the inhibition in assay [4] is -8.29% (inactive); in assay [5], -1.9% (inactive).
`CCc1nnc(NC(=O)CSc2nnc(Cc3ccccc3)n2-c2ccc(OC)cc2)s1`: the viability in assay [6] is 92.9% (inactive); in assay [2], 84.6% (inactive); in assay [3] (setting [7]), 90.9%; in assay [3] (setting [8]), 84.6%. Also, the differential viability (reversal) in assay [3] (H69AR cells + 2 uM doxorubicin) was -6.38% (inactive). Besides, the inhibition is -5.79% (inactive) in assay [4] and -0.63% (inactive) in assay [5].
Take `CCS(=O)(=O)c1ccc(S(=O)(=O)CC)s1`: the viability in assay [6] is 104% (inactive); in assay [2], 104% (inactive); in assay [3] (setting [7]), 104%; in assay [3] (setting [8]) it was 104%. For the same compound, the differential viability (reversal) in assay [3] (H69AR cells + 2 uM doxorubicin) was 0.02% (inactive). Further, the figures for the inhibition in assay [4] and in assay [5] were -2.73% (inactive) and -1.59% (inactive), respectively.
As for `Cc1nc(-c2ccc(NC(=O)c3cccs3)cc2)cs1`, the viability in assay [6] was 58.8% (inactive); in assay [2], 62.3% (inactive); in assay [3] (setting [7]), 53.2%; in assay [3] (setting [8]), 62.3%. In assay [3] (H69AR cells + 2 uM doxorubicin), the differential viability (reversal) was 9.12% (inactive). The figures for the inhibition in assay [4] and in assay [5] were 0.13% (inactive) and 1.9% (inactive), respectively.
Turning to `COc1cc2nc(N3CCN(C(=O)C4COc5ccccc5O4)CC3)nc(N)c2cc1OC` (stereo not given), the viability in assay [1] was 59% (inactive); in assay [3] (setting [7]), 23.7%; in assay [3] (setting [8]), 8.23%. In addition, in assay [3] (H69AR cells + 2 uM doxorubicin), the differential viability (reversal) is -15.4% (inactive). The inhibition is -0.65% (inactive) in assay [4] and 6.83% (inactive) in assay [5].
Turning to `COC(=O)c1ccccc1NC(=O)c1ccc(-c2ccccc2F)o1`, the viability in assay [1] is 89% (inactive); in assay [3] (setting [7]) it was 53.2%; in assay [3] (setting [8]), 60.9%. Also, the differential viability (reversal) in assay [3] (H69AR cells + 2 uM doxorubicin) is 7.71% (inactive). The inhibition in assay [4] is -8.36% (inactive); in assay [5], -2.74% (inactive).
